# Laboratory results: paper PMC7862700, “An all-to-all approach to the identification of sequence-specific readers for epigenetic DNA modifications on cytosine”
# Legend:
# Assay in all cases: DAPPL (digital affinity profiling via proximity ligation, sequencing); 10 mM Tris-HCl pH 7.5, 50 mM NaCl, 1 mM DTT, 4% glycerol, room temperature, 30 min; GST-TFs on glutathione beads, 16-mer random dsDNA library, 0.1% formaldehyde crosslink after washing; high values mean tight binding
# FLI1 = biological target: T1, FLI1 (Homo sapiens, UniProt Q01543 1-452); conditions: protein: recombinant; tags: N-terminal GST; dsDNA, one strand shown
# T1 sequence: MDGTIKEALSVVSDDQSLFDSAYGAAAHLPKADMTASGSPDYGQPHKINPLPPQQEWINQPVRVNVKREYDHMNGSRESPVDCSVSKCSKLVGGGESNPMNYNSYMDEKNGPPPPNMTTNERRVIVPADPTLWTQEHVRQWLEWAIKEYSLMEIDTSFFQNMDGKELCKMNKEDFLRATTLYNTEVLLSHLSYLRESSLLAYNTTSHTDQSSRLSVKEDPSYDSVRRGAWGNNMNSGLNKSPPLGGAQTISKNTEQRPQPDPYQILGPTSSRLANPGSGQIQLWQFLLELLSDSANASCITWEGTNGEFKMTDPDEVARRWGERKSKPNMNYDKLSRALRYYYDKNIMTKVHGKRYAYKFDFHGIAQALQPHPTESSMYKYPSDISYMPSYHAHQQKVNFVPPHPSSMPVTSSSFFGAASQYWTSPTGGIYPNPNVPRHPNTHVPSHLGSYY
# Outline: (§1)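 Binding signal is defined as a hexamer's read frequency for one factor over its frequency for the tag-only sample. To obtain reads, GST-fused human transcription factors were expressed in yeast, captured on glutathione beads, barcoded with DNA and pooled with that sample. Pools met 200 nmole of a 16-mer random double-stranded DNA library in Tris/NaCl/DTT/glycerol buffer for 30 min at room temperature before washing, 0.1% formaldehyde crosslinking, proximity ligation (BsaI/T4 ligase, 1 h, 37 °C), PCR and Illumina NextSeq500 sequencing.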
# ELK1 = biological target: T2, ELK1 (Homo sapiens, UniProt P19419 1-428); conditions: protein: recombinant; tags: N-terminal GST; dsDNA, one strand shown
# T2 sequence: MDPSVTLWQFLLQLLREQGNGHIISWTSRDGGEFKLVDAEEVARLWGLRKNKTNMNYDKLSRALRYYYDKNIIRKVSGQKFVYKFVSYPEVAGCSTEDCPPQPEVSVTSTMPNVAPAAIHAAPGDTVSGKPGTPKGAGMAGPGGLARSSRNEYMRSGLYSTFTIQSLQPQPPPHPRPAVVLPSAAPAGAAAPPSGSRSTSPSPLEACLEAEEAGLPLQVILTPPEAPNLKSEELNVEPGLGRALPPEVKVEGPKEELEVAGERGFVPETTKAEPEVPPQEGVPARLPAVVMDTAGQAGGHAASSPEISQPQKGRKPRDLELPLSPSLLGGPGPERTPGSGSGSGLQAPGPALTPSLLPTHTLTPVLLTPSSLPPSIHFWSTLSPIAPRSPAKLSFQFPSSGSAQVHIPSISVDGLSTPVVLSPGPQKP
# Outline: as §1
# GABPA = biological target: T3, GABPA (Homo sapiens, UniProt Q06546 1-454); conditions: protein: recombinant; tags: N-terminal GST; dsDNA, one strand shown
# T3 sequence: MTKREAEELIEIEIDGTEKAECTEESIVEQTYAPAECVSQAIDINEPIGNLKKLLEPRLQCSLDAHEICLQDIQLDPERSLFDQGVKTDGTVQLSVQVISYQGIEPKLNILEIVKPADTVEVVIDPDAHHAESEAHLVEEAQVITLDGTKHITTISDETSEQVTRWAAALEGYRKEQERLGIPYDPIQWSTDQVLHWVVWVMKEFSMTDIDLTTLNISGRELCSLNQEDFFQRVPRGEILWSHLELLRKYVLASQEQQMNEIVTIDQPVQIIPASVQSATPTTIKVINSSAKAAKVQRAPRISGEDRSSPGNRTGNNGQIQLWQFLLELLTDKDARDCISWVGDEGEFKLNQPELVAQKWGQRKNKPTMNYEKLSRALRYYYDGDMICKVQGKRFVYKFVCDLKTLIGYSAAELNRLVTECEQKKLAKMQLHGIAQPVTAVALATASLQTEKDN
# Outline: as §1
# ERG = biological target: T4, ERG (Homo sapiens, UniProt P11308 1-479); conditions: protein: recombinant; tags: N-terminal GST; dsDNA, one strand shown
# T4 sequence: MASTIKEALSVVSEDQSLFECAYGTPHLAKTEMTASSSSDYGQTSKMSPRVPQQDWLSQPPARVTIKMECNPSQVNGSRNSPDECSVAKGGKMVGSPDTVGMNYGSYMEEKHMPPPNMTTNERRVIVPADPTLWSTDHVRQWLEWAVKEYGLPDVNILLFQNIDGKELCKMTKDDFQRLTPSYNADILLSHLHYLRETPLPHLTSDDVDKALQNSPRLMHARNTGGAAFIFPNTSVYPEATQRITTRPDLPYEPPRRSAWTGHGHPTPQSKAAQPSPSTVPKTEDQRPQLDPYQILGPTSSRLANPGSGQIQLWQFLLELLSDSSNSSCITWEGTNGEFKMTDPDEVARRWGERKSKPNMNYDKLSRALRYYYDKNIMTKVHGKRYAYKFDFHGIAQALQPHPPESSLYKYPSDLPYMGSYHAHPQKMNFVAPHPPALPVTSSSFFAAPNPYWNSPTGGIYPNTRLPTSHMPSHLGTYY
# Outline: as §1
# ELF1 = ELF1 (Homo sapiens, UniProt P32519 1-619); conditions: protein: recombinant; tags: N-terminal GST; dsDNA, one strand shown
# Sequence of ELF1 (P32519 whole entry): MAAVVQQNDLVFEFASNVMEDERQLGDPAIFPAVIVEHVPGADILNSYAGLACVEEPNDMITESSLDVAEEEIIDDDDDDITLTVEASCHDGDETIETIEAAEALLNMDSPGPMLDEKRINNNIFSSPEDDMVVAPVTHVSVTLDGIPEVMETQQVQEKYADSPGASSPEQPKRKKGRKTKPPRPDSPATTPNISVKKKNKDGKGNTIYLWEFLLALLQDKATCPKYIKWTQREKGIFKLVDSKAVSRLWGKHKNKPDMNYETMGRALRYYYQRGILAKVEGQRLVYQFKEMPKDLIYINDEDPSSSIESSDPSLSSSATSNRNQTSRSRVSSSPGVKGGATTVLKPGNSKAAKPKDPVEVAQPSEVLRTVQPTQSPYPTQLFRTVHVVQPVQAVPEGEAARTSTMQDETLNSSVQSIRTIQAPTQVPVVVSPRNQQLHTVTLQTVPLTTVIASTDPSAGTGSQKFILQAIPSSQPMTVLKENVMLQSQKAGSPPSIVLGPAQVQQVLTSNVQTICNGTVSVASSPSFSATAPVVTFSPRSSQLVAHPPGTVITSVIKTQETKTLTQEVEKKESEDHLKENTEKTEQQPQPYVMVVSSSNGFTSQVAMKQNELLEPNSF
# Outline: as §1
# EHF = biological target: T5, EHF (Homo sapiens, UniProt Q9NZC4 1-300); conditions: protein: recombinant; tags: N-terminal GST; dsDNA, one strand shown
# T5 sequence: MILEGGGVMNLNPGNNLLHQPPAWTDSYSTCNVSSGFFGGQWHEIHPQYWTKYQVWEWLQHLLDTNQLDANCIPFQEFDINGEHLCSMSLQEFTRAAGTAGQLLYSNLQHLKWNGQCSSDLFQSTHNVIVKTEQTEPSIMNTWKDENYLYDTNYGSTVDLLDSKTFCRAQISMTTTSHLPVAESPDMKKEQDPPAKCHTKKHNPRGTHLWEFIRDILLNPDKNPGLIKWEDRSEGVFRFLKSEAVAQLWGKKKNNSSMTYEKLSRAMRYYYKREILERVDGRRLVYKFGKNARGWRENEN
# Outline: as §1
# SPI1 = SPI1 (Homo sapiens, UniProt P17947 1-270); conditions: protein: recombinant; tags: N-terminal GST; dsDNA, one strand shown
# Outline: as §1
# SPIB = SPIB (Homo sapiens, UniProt Q01892 1-262); conditions: protein: recombinant; tags: N-terminal GST; dsDNA, one strand shown
# Sequence of SPIB (Q01892 whole entry): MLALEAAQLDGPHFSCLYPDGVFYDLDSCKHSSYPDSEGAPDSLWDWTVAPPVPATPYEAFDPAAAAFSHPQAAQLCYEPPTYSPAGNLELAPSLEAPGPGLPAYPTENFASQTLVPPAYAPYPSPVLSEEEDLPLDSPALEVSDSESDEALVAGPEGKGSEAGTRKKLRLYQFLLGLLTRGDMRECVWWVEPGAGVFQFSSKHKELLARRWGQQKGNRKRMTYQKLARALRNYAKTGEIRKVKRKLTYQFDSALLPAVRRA
# Outline: as §1
# ELK3 = biological target: T6, ELK3 (Homo sapiens, UniProt P41970 1-407); conditions: protein: recombinant; tags: N-terminal GST; dsDNA, one strand shown
# T6 sequence: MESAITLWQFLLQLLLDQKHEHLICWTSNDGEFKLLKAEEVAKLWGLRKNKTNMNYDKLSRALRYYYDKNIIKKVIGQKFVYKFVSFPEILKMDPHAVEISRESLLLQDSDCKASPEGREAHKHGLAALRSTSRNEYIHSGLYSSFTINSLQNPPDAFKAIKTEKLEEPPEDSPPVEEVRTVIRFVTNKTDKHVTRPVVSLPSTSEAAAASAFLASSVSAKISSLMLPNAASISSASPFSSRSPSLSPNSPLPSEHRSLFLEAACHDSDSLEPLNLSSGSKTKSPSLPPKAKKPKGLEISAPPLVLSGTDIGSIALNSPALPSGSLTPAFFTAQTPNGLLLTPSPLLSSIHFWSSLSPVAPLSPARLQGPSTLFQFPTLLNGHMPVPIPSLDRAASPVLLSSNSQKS
# Outline: as §1
# FEV = biological target: T7, FEV (Homo sapiens, UniProt Q99581 1-238); conditions: protein: recombinant; tags: N-terminal GST; dsDNA, one strand shown
# T7 sequence: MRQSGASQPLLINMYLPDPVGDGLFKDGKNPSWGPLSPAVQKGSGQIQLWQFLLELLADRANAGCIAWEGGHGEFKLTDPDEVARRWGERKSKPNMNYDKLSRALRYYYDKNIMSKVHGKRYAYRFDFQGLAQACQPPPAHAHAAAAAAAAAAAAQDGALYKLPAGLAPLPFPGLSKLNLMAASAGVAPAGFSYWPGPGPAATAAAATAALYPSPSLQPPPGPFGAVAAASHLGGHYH
# Outline: as §1
# ETV5 = ETV5 (Homo sapiens, UniProt P41161 1-510); conditions: protein: recombinant; tags: N-terminal GST; dsDNA, one strand shown
# Sequence of ETV5 (P41161 whole entry): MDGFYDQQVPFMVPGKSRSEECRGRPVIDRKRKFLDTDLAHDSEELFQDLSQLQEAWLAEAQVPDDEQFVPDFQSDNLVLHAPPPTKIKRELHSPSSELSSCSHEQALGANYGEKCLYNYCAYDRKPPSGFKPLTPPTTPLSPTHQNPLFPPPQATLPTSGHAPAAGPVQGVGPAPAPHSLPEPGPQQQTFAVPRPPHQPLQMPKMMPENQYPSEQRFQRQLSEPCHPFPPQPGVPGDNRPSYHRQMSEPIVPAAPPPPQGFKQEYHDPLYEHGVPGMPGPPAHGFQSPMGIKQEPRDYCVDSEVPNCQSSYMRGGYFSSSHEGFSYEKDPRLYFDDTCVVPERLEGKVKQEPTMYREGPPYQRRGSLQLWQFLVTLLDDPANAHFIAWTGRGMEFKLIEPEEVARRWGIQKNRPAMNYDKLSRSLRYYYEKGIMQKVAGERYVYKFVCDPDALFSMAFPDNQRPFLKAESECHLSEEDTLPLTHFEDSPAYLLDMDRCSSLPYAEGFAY
# Outline: as §1
# HSF1 = HSF1 (Homo sapiens, UniProt Q00613 1-529); conditions: protein: recombinant; tags: N-terminal GST; chain copies: 3; dsDNA, one strand shown
# Sequence of HSF1 (Q00613 whole entry): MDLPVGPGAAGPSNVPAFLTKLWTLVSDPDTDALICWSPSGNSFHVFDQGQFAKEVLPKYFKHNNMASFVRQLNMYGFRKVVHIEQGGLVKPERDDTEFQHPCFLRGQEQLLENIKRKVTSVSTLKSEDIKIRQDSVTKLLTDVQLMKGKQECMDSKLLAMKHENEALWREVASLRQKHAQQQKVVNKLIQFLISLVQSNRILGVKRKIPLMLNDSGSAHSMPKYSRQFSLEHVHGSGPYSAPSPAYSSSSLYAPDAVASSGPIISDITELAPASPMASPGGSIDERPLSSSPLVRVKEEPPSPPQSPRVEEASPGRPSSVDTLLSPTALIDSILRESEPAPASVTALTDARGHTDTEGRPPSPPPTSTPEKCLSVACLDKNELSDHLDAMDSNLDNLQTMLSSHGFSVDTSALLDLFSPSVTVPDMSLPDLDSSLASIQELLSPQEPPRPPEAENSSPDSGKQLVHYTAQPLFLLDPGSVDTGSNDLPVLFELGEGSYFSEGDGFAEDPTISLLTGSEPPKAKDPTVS
# Outline: as §1
# SPIC = biological target: T8, SPIC (Homo sapiens, UniProt Q8N5J4 1-248); conditions: protein: recombinant; tags: N-terminal GST; dsDNA, one strand shown
# T8 sequence: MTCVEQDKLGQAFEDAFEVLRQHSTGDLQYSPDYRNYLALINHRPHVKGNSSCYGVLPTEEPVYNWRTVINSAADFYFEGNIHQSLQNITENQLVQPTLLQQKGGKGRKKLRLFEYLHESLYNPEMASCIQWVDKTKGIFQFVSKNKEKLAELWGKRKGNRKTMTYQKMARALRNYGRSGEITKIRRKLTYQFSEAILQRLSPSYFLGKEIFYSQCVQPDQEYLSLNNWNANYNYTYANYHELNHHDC
# Outline: as §1
# ELF4 = ELF4 (Homo sapiens, UniProt Q99607 1-663); conditions: protein: recombinant; tags: N-terminal GST; dsDNA, one strand shown
# Sequence of ELF4 (Q99607 whole entry): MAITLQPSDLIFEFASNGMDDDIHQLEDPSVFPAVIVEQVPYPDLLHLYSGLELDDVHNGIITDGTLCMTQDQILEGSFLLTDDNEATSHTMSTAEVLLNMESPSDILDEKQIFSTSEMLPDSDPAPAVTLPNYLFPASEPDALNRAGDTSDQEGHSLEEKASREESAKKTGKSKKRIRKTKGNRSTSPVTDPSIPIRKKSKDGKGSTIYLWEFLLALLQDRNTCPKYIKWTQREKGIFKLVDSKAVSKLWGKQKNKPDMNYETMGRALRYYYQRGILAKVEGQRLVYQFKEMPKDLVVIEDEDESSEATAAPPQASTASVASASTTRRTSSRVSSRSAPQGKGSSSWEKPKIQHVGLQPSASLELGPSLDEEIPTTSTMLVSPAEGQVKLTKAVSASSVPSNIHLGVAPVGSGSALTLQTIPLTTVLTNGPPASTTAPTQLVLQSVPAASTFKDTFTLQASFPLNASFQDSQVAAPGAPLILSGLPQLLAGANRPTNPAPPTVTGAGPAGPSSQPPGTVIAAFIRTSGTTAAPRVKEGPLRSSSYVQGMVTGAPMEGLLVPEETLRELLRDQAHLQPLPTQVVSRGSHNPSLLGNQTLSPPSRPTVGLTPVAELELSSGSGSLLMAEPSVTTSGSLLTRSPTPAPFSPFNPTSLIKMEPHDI
# Outline: as §1
# ELK4 = biological target: T9, ELK4 (Homo sapiens, UniProt P28324-2 1-405); conditions: protein: recombinant; tags: N-terminal GST; dsDNA, one strand shown
# T9 sequence: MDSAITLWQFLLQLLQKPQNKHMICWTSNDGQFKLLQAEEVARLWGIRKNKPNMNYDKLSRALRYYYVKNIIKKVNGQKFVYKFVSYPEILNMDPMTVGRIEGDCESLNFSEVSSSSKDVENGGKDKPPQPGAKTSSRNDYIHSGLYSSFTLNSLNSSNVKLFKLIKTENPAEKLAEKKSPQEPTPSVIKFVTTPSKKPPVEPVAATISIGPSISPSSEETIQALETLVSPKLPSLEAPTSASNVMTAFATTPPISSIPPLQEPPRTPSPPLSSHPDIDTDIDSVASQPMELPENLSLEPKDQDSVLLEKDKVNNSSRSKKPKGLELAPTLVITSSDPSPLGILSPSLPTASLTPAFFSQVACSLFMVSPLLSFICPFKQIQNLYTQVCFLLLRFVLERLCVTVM
# Outline: as §1
# ETV2 = biological target: T10, ETV2 (Homo sapiens, UniProt O00321 1-342); conditions: protein: recombinant; tags: N-terminal GST; dsDNA, one strand shown
# T10 sequence: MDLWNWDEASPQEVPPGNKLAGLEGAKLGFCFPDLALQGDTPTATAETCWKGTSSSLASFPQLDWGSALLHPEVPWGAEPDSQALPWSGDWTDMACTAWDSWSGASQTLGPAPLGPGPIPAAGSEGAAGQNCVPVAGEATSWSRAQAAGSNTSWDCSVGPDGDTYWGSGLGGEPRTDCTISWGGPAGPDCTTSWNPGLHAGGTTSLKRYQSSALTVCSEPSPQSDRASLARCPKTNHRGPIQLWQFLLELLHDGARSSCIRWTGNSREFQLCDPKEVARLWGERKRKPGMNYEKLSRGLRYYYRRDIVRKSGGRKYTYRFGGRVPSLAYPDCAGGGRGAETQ
# Outline: as §1
# ELF3 = biological target: T11, ELF3 (Homo sapiens, UniProt P78545 1-371); conditions: protein: recombinant; tags: N-terminal GST; dsDNA, one strand shown
# T11 sequence: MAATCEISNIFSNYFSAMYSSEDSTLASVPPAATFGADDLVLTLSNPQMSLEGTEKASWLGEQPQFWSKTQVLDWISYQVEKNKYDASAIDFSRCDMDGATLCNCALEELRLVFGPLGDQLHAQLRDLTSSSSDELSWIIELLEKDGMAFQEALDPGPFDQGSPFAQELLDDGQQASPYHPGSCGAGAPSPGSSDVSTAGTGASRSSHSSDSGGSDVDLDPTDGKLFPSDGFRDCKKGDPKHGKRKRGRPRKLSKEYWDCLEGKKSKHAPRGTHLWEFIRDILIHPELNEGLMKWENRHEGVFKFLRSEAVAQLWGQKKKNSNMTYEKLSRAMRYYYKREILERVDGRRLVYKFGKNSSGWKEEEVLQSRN
# Outline: as §1
# CRX = CRX (Homo sapiens, UniProt O43186 1-299); conditions: protein: recombinant; tags: N-terminal GST; dsDNA, one strand shown
# Sequence of CRX (O43186 whole entry): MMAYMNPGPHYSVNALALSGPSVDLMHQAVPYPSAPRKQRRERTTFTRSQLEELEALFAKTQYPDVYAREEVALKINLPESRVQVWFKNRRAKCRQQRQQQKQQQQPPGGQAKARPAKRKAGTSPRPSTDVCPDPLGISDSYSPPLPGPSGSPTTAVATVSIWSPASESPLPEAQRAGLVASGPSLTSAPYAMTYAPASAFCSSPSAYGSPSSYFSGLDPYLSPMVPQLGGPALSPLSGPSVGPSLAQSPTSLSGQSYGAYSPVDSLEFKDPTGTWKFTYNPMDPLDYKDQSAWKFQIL
# Outline: as §1
# ETV1 = ETV1 (Homo sapiens, UniProt P50549 1-477); conditions: protein: recombinant; tags: N-terminal GST; dsDNA, one strand shown
# Sequence of ETV1 (P50549 whole entry): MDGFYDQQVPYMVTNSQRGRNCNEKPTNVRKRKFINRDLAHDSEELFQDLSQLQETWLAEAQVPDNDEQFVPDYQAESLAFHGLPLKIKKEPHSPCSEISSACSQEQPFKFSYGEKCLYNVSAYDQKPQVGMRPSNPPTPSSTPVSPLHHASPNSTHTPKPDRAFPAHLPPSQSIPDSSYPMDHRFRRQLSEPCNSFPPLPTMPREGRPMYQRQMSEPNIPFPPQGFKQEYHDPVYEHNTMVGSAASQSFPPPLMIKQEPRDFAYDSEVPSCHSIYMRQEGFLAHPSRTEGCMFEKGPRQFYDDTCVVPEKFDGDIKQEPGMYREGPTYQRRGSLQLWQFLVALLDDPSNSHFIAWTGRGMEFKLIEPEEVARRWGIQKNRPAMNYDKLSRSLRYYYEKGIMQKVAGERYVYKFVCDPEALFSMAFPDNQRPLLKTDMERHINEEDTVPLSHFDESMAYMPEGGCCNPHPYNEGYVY
# Outline: as §1
sequence,measurement,setting,value
TTGGCA,binding signal,FLI1,"1.15 fold enrichment (6-mer frequency, TF over GST control)"
same,binding signal,ELK1,"1.23 fold enrichment (6-mer frequency, TF over GST control)"
same,binding signal,GABPA,"1.08 fold enrichment (6-mer frequency, TF over GST control)"
same,binding signal,ERG,"1.15 fold enrichment (6-mer frequency, TF over GST control)"
same,binding signal,ELF1,"1.13 fold enrichment (6-mer frequency, TF over GST control)"
same,binding signal,EHF,"1.08 fold enrichment (6-mer frequency, TF over GST control)"
same,binding signal,SPI1,"1.16 fold enrichment (6-mer frequency, TF over GST control)"
same,binding signal,SPIB,"1.15 fold enrichment (6-mer frequency, TF over GST control)"
same,binding signal,ELK3,"1.17 fold enrichment (6-mer frequency, TF over GST control)"
same,binding signal,FEV,"1.13 fold enrichment (6-mer frequency, TF over GST control)"
same,binding signal,ETV5,"1.07 fold enrichment (6-mer frequency, TF over GST control)"
same,binding signal,HSF1,"1.04 fold enrichment (6-mer frequency, TF over GST control)"
same,binding signal,SPIC,"1.17 fold enrichment (6-mer frequency, TF over GST control)"
same,binding signal,ELF4,"1.16 fold enrichment (6-mer frequency, TF over GST control)"
same,binding signal,ELK4,"1.34 fold enrichment (6-mer frequency, TF over GST control)"
same,binding signal,ETV2,"1.25 fold enrichment (6-mer frequency, TF over GST control)"
same,binding signal,ELF3,"1.07 fold enrichment (6-mer frequency, TF over GST control)"
same,binding signal,CRX,"1.12 fold enrichment (6-mer frequency, TF over GST control)"
same,binding signal,ETV1,"1.18 fold enrichment (6-mer frequency, TF over GST control)"
